# According to PubChem BioAssay:
# Values joined by “and” are separate entries in the source; they are usually repeats but may differ in a detail not shown here. Identical values can stand only once. Active and inactive are the calls of the source. Cut-off read from the data, not from the text of the source, unless noted: active = inhibition above about 80%; inactive = the rest.
# Experiments:
# [1] = sensitizers of A549 cells to miR-34 induction, primary screen, imaging, A549 dox-inducible miR-34, nuclei and caspase counts (AID 1347080;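 active = compounds whose cell count with miR-34 switched on is under 0.7 times the count with it off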); settings: A549 miR-34 inducible, Hoechst nuclei count, 48 h
# [2] = survival rescue of mitochondrial mutant cells in low glucose, primary screen, MELAS cybrids, Rieske KO mouse fibroblasts, CellTiter-Glo (AID 1508586;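 active = mean z-score across replicates of 1.96 or higher in either the MELAS or the Rieske mutant cell line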;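 note: z relative to plate mean and SD of compound and empty wells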)
# [3] = viability rescue of complex I mutant cybrids, primary screen, cell-based, galactose medium, ATP luminescence (AID 1645843;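 active = z-score of at least 1.8 in each of two replicates, scored against plate mean and spread of sample wells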;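 note: positive z means more ATP and so rescue of galactose-driven cybrid death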); settings: complex I mutant cybrid cells, 72 h, stronger effect = higher value
# [4] = LFS_MB_P medulloblastoma growth inhibition, cell-based, chromothripsis tumors, cisplatin or BGB combos (AID 1671449); settings: LFS_MB_P medulloblastoma cells;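 note: cells exposed for 96 hours; 0% = vehicle DMSO and 100% = killing by high DMSO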
# [5] = HDN33 neuroblastoma growth inhibition, cell-based, chromothripsis tumors, cisplatin or BGB combos (AID 1671450); settings: HDN33 neuroblastoma cells, stronger effect = higher value;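 note: cells exposed to compound for four days; 0% = vehicle DMSO and 100% = cell killing by high DMSO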
# [6] = ICB984 medulloblastoma cell growth inhibition, synergistic combos for chromothripsis tumors, cisplatin or BGB combos (AID 1671451; call rule not given here;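 note: cells exposed for 96 hours before readout; 0% = vehicle DMSO and 100% = killing by high DMSO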); settings: ICB984 medulloblastoma cells, drug combinations, stronger effect = higher value
# [7] = LFS_MB_1R medulloblastoma cell growth inhibition, synergistic combos for chromothripsis tumors, cisplatin or BGB combos (AID 1671452); settings: LFS_MB_1R medulloblastoma cells, stronger effect = higher value;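 note: cells exposed for 96 hours before readout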
# [8] = HTB85 osteosarcoma cell growth inhibition, synergistic combos for chromothripsis tumors, BGB or cisplatin IC20 combos (AID 1671453); settings: HTB85 osteosarcoma cells, drug combinations, stronger effect = higher value;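 note: cells exposed for 96 hours before readout; 0% = vehicle DMSO and 100% = high DMSO killing control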
# [9] = CRL2098 osteosarcoma cell growth inhibition, synergistic combos for chromothripsis tumors, BGB or cisplatin IC20 combos (AID 1671454); settings: CRL2098 osteosarcoma cells, drug combinations, stronger effect = higher value;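 note: cells exposed for 96 h before readout; 0% = vehicle DMSO and 100% = killing by high DMSO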
# [10] = HD-MB03 medulloblastoma cell growth inhibition, synergistic combos for chromothripsis tumors, BGB or cisplatin IC20 combos (AID 1671455; in the data active = inhibition above about 83%;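 note: 0% = vehicle DMSO and 100% = high DMSO as cytotoxic control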); settings: HD-MB03 medulloblastoma cells, stronger effect = higher value
# [11] = UWB1.289 ovarian carcinoma cell growth inhibition, synergistic combos for chromothripsis tumors, BGB or cisplatin combos (AID 1671456); settings: UWB1.289 ovarian carcinoma cells, stronger effect = higher value;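 note: cells exposed to compound for four days; 0% = vehicle DMSO and 100% = killing by high DMSO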
# [12] = LFS_MB_2R medulloblastoma cell growth inhibition, synergistic combos for chromothripsis tumors, cisplatin combos (AID 1671457); settings: LFS_MB_2R medulloblastoma cells, stronger effect = higher value;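 note: cells exposed to compound for four days before readout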
# [13] = MDA-MB-436 breast carcinoma cell growth inhibition, synergistic combos for chromothripsis tumors, BGB or cisplatin combos (AID 1671458; call rule not given here;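 note: cells exposed for 96 hours; 0% = vehicle DMSO and 100% = killing by high DMSO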); settings: MDA-MB-436 breast carcinoma growth inhibition, drug combinations, stronger effect = higher value
# [14] = UWB1.289_BRCA1 ovarian cancer growth, cell-based, BGB or cisplatin combinations (AID 1671459); settings: UWB1.289 BRCA1 ovarian carcinoma, drug combinations, stronger effect = higher value
# [15] = human astrocyte viability loss, single and combined drugs, cytotoxicity control for chromothriptic childhood tumor combination screen, cell-based, BGB or cisplatin IC20 combos (AID 1671460); settings: Human astrocytes, drug combinations, stronger effect = higher value;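 note: cells exposed to compounds for 96 hours before viability readout; 0% = vehicle and 100% = killing control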
# [16] = growth inhibition of BT084 medulloblastoma cells, cell-based, ICGC_MB145, cisplatin and BGB IC40 combos (AID 1671461); settings: drug combinations, stronger effect = higher value;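 note: cells exposed to drugs for 96 hours; 0% = vehicle DMSO and 100% = high DMSO full killing control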
# [17] = growth inhibition of RCMB18 medulloblastoma cells, cell-based, cisplatin and BGB IC40 combos (AID 1671462); settings: stronger effect = higher value;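 note: cells exposed to compound for four days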
# [18] = growth inhibition of CRL1545 osteosarcoma cells, cell-based, cisplatin and BGB IC20 combos (AID 1671464); settings: stronger effect = higher value;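 note: cells exposed to compound for 96 hours before readout; 0% = vehicle DMSO and 100% = high DMSO killing control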
# [19] = stronger effect = lower value, cell number ratio, induced over uninduced
# [20] = measured here: relative caspase fold change +Dox/-Dox
# [21] = measured here: total cells with miR-34 induction, stronger effect = lower value
# [22] = measured here: total cells without miR-34 induction
# [23] = MELAS cybrid survival, CellTiter-Glo 48 h, stronger effect = higher value
# [24] = Rieske KO mouse fibroblast survival, CellTiter-Glo 72 h
# [25] = measured here: combination with BGB IC40, at 0.05 µM
# [26] = measured here: with BGB IC20 combination, at 0.5 µM
# [27] = measured here: with cisplatin IC20 combination, at 0.5 µM
# [28] = measured here: combination with cisplatin, at 0.5 µM
# [29] = measured here: combination with cisplatin, at 5 µM
structure (smiles),measurement,setting,value
Nc1nc(Cl)nc2c1ncn2C1CC(O)C(CO)O1 (stereo unspecified),fold change,[1]; [19],0.657 (active) and 0.485 (active)
same,fold change,[1]; [20],3.27 and 5.56
same,cell count,[1]; [21],1440 and 1620
same,cell count,[1]; [22],2200 and 3330
same,z-score,[2]; [23],0.255 (inactive)
same,z-score,[2]; [24],0.0981
same,z-score,[3],-1.71 (inactive)
same,inhibition,"[4]; at 0.5 µM, stronger effect = higher value",-16% (inactive) and 3.33% (inactive)
same,inhibition,"[4]; measured here: combination with BGB IC20, at 0.005 µM",-14.4% and 7.64%
same,inhibition,"[4]; measured here: combination with BGB IC40, at 0.005 µM",-28.7% and 21.8%
same,inhibition,[4]; [25],-54.9% and 15%
same,inhibition,"[4]; measured here: combination with cisplatin, at 0.5 µM, stronger effect = higher value",-23.7% and 50.7%
same,inhibition,"[4]; measured here: combination with cisplatin, at 5 µM, stronger effect = higher value",76.7% and 86.2%
same,inhibition,"[5]; BGB combo, at 5 µM",83.3% and 87.6%
same,inhibition,[5]; at 0.5 µM,6.11% (inactive) and 14.7% (inactive)
same,inhibition,"[5]; cisplatin combo, at 5 µM",79% and 81.5%
same,inhibition,[5]; [26],10.3% and 9.34%
same,inhibition,[5]; [27],-1.24% and 16.1%
same,inhibition,"[5]; single agent, at 5 µM",84.5% and 87.2%
same,inhibition,"[6]; BGB IC20 combo, at 0.005 µM",-1.92% and -30.4%
same,inhibition,"[6]; BGB IC40 combo, at 0.005 µM",-14.5% and -25.7%
same,inhibition,"[6]; BGB IC40 combo, at 0.05 µM",-14.6% and -11.7%
same,inhibition,[6]; at 0.5 µM,-34.2% (inactive) and -10.6% (inactive)
same,inhibition,"[6]; cisplatin combo, at 0.05 µM",-18.7% and -11.7%
same,inhibition,"[6]; cisplatin combo, at 0.5 µM",-35.7% and -23.4%
same,inhibition,"[6]; cisplatin combo, at 5 µM",-35.2% and -39.5%
same,inhibition,"[6]; measured here: 5 uM single agent, at 5 µM",-14.9% and -11.7%
same,inhibition,[7]; at 0.5 µM,-20.9% (inactive) and -13% (inactive)
same,inhibition,[7]; [25],-46.2% and -32.5%
same,inhibition,[7]; [28],26.2% and 30.5%
same,inhibition,[7]; [29],52% and 76.7%
same,inhibition,[8]; at 0.5 µM,22.5% (inactive) and 18.5% (inactive)
same,inhibition,"[8]; measured here: with BGB IC20, at 0.5 µM",21.3% and 13.2%
same,inhibition,"[8]; measured here: with BGB IC20, at 5 µM",92.2% and 94.6%
same,inhibition,"[8]; measured here: with cisplatin IC20, at 0.5 µM",10.1% and 11.2%
same,inhibition,"[8]; measured here: with cisplatin IC20, at 5 µM",90.5% and 90%
same,inhibition,"[8]; single agent, at 5 µM",94.7% and 91.5%
same,inhibition,[9]; at 0.5 µM,-92.1% (inactive) and -37.1% (inactive)
same,inhibition,"[9]; measured here: combination with BGB at IC20, at 0.5 µM",-60.9% and -36.5%
same,inhibition,"[9]; measured here: combination with cisplatin at IC20, at 0.5 µM",-146% and -71.4%
same,inhibition,[10]; at 0.5 µM,93.4% (active) and 93.2% (active)
same,inhibition,"[10]; measured here: combo with BGB at IC20, at 0.5 µM",87.7% and 88.9%
same,inhibition,"[10]; measured here: combo with cisplatin at IC20, at 0.5 µM",96.3% and 94.8%
same,inhibition,[11]; at 0.5 µM,12.5% (inactive) and 14.8% (inactive)
same,inhibition,"[11]; measured here: inhibition with BGB combination, at 0.05 µM",-7.25% and -6.1%
same,inhibition,"[11]; measured here: inhibition with cisplatin combination, at 0.05 µM",-13.8% and -6.66%
same,inhibition,[12]; at 0.5 µM,-3.57% (inactive) and 10.2% (inactive)
same,inhibition,[12]; [28],24.5% and 43.1%
same,inhibition,[12]; [29],61.9% and 69.5%
same,inhibition,[13]; at 0.5 µM,3.02% (inactive) and 2.95% (inactive)
same,inhibition,"[13]; measured here: BGB combination, at 0.5 µM",-5.54% and -2.62%
same,inhibition,"[13]; measured here: BGB combination, at 5 µM",46.1% and 53.6%
same,inhibition,"[13]; measured here: cisplatin combination, at 0.5 µM",-4.37% and -12.8%
same,inhibition,"[13]; measured here: cisplatin combination, at 5 µM",61.1% and 70%
same,inhibition,"[14]; BGB combination, concentration series, at 5 µM",43.2% and 57.7%
same,inhibition,[14]; at 0.5 µM,20.9% (inactive) and 19.3% (inactive)
same,inhibition,"[14]; cisplatin combination, concentration series, at 5 µM",48.4% and 63.7%
same,inhibition,[15]; at 0.5 µM,58.1% (inactive) and 38.4% (inactive)
same,inhibition,"[15]; measured here: combo with BGB IC20, at 0.5 µM",62.6% and 39.2%
same,inhibition,"[15]; measured here: combo with cisplatin IC20, at 0.5 µM",42.6% and 31.2%
same,inhibition,[16]; at 0.5 µM,-0.858% (inactive) and 10.4% (inactive)
same,inhibition,"[16]; cisplatin combination, at 0.5 µM",37.2% and 42%
same,inhibition,"[16]; cisplatin combination, at 5 µM",65.8% and 54%
same,inhibition,"[16]; measured here: BGB IC40 combination 0.05 uM, at 0.05 µM",-30.7% and 12.8%
same,inhibition,"[16]; single agent, at 5 µM",1.68% and 7.77%
same,inhibition,[17]; at 0.5 µM,19.1% (inactive) and 26.3% (inactive)
same,inhibition,"[17]; cisplatin combo, at 5 µM",83.6% and 81.2%
same,inhibition,"[17]; measured here: BGB IC40 combination, at 0.05 µM",-5.46% and 2.56%
same,inhibition,[17]; [28],70.6% and 65.1%
same,inhibition,"[17]; single agent, at 5 µM",27.8% and 40.5%
same,inhibition,[18]; at 0.5 µM,-27.8% (inactive) and -35.8% (inactive)
same,inhibition,[18]; [26],-14.9% and -11.9%
same,inhibition,[18]; [27],-36.5% and -47.7%
same,inhibition,"[18]; single agent, at 0.05 µM",-95.3% and 17.3%
same,inhibition,"[18]; single agent, at 5 µM",75.8% and 80.1%
Cc1ccc(S(=O)(=O)NCCCOC(=O)Nc2ccncc2)cc1,fold change,[1]; [19],0.881 (inactive)
same,fold change,[1]; [20],0.547
same,cell count,[1]; [21],7920
same,cell count,[1]; [22],8990
same,z-score,[2]; [23],0.675 (inactive)
same,z-score,[2]; [24],-0.0111
same,z-score,[3],-0.675 (inactive)
CCn1ncc(NC(=O)Cn2nc(C)c(-c3cccc(C(C)=O)c3)c2C)n1,fold change,[1]; [19],0.83 (inactive)
same,fold change,[1]; [20],2.28
same,cell count,[1]; [21],2420
same,cell count,[1]; [22],2910
same,z-score,[2]; [23],-0.514 (inactive)
same,z-score,[2]; [24],-0.567
same,z-score,[3],-0.465 (inactive)
CCCOc1ccc(CC(=O)O)cc1Cl,fold change,[1]; [19],0.877 (inactive)
same,fold change,[1]; [20],0.341
same,cell count,[1]; [21],8590
same,cell count,[1]; [22],9790
same,z-score,[2]; [23],0.699 (inactive)
same,z-score,[2]; [24],0.326
same,z-score,[3],0.735 (inactive)
